# IL1B secr inh: inflammasome signaling inhibition, IL-1 beta readout; THP-1 LPS/ATP IL-1B secretion, AlphaLISA, 16 h; stronger effect = lower value; activity change, % at 57.5 µM; 360,000 compounds, 4.7% hits; AID 743279; in the data active = activity change below about -50%; inconclusive = mostly about -30% to -49%
#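 THP-1 cells pretreated 1 hr with compounds (up to 57.5 uM final), then stimulated with LPS (250 ng/mL final) plus ATP (1.25 mM final); secreted IL-1B measured by AlphaLISA after 16 hr, decreased signal indicating inhibition.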
# VP16 counter: inhibits Gal4-VP16 luciferase reporter, ROR gamma counter-screen. 310,000 compounds, 3.5% hits. Drosophila S2 Gal4-VP16 UAS-luciferase, luminescence, 20 h. Potency, µM (titrated, usually from 53.6 µM), for the others: top-dose activity, negative = inhibition, usual class: inhibitors;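 note: Gal4-VP16 expression switched on by copper sulfate through the metallothionein promoter; potency is the fitted concentration of half-maximal effect; nearly all actives have a fitted effect of over 50% in size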
# RORg inh: inhibitors of mouse ROR gamma transcriptional activity; P51450; Drosophila S2 Gal4-RORgamma UAS-luciferase reporter, 20 h; Potency, µM (highest dose often 53.6 µM), for inactives: at the top dose activity change, negative = inhibition, most hits filed as inhibitors; 310,000 compounds, 5.4% hits; AID 2551; note: potency is the fitted concentration of half-maximal effect; nearly all actives have a fitted effect of over 60% in size
# Target sequence (P51450 whole entry, looked up, the tested form may be a part): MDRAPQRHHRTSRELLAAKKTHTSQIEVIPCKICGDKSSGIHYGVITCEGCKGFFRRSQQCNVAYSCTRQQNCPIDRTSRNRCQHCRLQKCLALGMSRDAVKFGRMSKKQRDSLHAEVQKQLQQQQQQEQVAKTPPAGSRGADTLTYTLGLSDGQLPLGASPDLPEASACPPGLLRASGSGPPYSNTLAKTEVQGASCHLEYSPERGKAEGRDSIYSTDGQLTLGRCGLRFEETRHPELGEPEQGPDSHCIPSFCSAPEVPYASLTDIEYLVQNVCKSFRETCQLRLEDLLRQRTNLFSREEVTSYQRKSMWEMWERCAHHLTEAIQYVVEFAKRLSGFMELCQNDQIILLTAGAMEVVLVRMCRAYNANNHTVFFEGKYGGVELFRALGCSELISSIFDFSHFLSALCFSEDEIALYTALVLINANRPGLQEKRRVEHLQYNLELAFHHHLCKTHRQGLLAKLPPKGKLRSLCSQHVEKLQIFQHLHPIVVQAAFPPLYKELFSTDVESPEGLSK
#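 Read-out: Photinus luciferase luminescence; inhibitors lower reporter signal. Insect Schneider cells with Gal4-ROR gamma fusion under metallothionein promoter, UAS reporter; 700 uM final copper sulfate induction, 20 hr, ambient temperature.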
# TDP1 cell CPT: DT40-hTDP1 cell growth loss with CPT; 420,000 compounds, 12% hits; chicken DT40 Tdp1-/-;hTDP1 cells + 20 nM CPT, ATP luminescence, 48 h; Potency, µM (highest dose often 46.2 µM), for inactives: top-dose activity change, negative = growth inhibition, hits mostly inhibitors; AID 686979; note: potency is the fitted concentration of half-maximal effect; nearly all actives have a fitted effect of over 55% in size
#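 Chicken DT40 Tdp1-/- cells complemented with human TDP1, 400 cells/well, exposed to compounds plus 20 nM camptothecin for at least 48 h at 37 C; viability read as ATP content by CellTiter-Glo luminescence.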
# TDP1 cell noCPT: qHTS for Inhibitors of human tyrosyl-DNA phosphodiesterase 1 (TDP1): qHTS in cells in absence of CPT | DT40 Tdp1-/- hTDP1 cells, no CPT, ATP luminescence, 48 h | Potency, µM (top dose mostly 46.2 µM), inactives show top-dose activity change, negative = growth inhibition, actives largely listed as inhibitors | 420,000 compounds, 15% hits | AID 686978, 2013; note: potency is the fitted concentration of half-maximal effect; nearly all actives have a fitted effect of over 55% in size
#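 Stably hTDP1-transfected Tdp1-null chicken DT40 cells were treated with library compounds minus camptothecin and grown for at least 48 hr at 37 °C, after which cellular ATP was quantified by luminescence.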
# ELG1 repair inh: ELG1-dependent DNA repair inhibition; HEK293T ELG1-luciferase reporter, luminescence, 16 h; DNA damage induced by 5-fluorouridine; Potency, µM (titrated, usually from 46.1 µM), without a hit: at the highest dose activity change, negative = inhibition, actives largely listed as inhibitors; 330,000 compounds, 2.3% hits; note: potency is the fitted concentration of half-maximal effect; nearly all actives have a fitted effect of over 55% in size
#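 Overnight (16 hr) co-exposure of 2,000 cells/well to 5-fluorouridine and compound at 37 °C preceded detection. Luciferase was quantified via ONE-Glo luminescence; loss of signal denotes inhibition.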
# * = called active by the depositor; ? = inconclusive; . = not tested or not shown; [ ] = another dose, or the depositor's remark. Compounds with a hit are over-represented: about 21% of the library has one in this group of screens. Unless noted, calls come from the whole dose curve; as a rule, active = well fitted curve in the direction sought with a large enough effect; inconclusive = small, poorly fitted or top-dose-only effect, or another doubt; inactive = no such curve, though single readings can be large; an effect the other way counts as inactive or inconclusive. % is set by controls: 0 for no effect and ±100 for the full control effect.
SMILES,IL1B secr inh,VP16 counter,RORg inh,TDP1 cell CPT,TDP1 cell noCPT,ELG1 repair inh
Cc1nc2ccccn2c1-c1csc(Nc2ccc(C(=O)O)cc2)n1,94.9,1.0%,6.3%,2.91µM*,3.66µM*,?
O=C(CCSCc1ccccc1Cl)N1CCN(c2cccc(Cl)c2)CC1,-16.3,-1.2%,7.3%,?,?,-13.1%
Cc1ccccc1C(=O)NC1(C(F)(F)F)C(=O)Nc2c1c(=O)[nH]c(=O)n2-c1ccc(F)cc1 (stereo not drawn),.,.,.,-19.5%,?,.
O=C(O)c1cc(-c2ccc(/C=N/NC(=S)Nc3ccccc3)o2)ccc1Cl,30.0,2.0%[10 µM],11.2µM*,-5.1%,-18.0%,?
CC1=CC(C)(C)NC(=S)N1c1ccc([N+](=O)[O-])cc1,-2.1,.,.,29.1µM*,20.6µM*,.
CCCc1cc(C(=O)Nc2nccs2)cs1,0.0,7.94µM*,5.01µM*,?,-6.9%,?
COc1ccc2nc(NNC(=O)c3cc(=O)c4ccccc4o3)sc2c1,89.4,?,8.91µM*,?,?,16.1%
Cc1ccc(CNC(=O)CN2C(=O)C3(SCC(=O)N3c3ccc(F)c(F)c3)c3ccccc32)cc1 (stereo not drawn),.,.,.,-27.4%,?,.
Cc1ccc(-n2c(C)cc(/C=N/NC(=O)CN(c3ccc(C)cc3C)S(C)(=O)=O)c2C)cc1,?,-20.7%,?,?,20.6µM*,-23.0%
Cn1c(=O)n(Cc2ccc(F)cc2)c(=O)c2c1nc1n2CCCN1C1CCCCC1,-18.5,-10.2%,36.3%,23.1µM*,20.6µM*,-1.8%
CC(=O)Nc1ccc(NC(=O)c2cc(C3CC3)nc3c2cnn3C(C)C)cc1,-9.3,.,.,29.1µM*,?,2.2%
COc1cccc(C(=O)N/N=C/c2ccc(Oc3ccc([N+](=O)[O-])cn3)c(OC)c2)c1,-8.2,2.4%,5.9%,20.6µM*,?,-23.0%
CCOc1ccc2nc(N3CCCC(C(=O)Nc4cc(Cl)c(OC)cc4OC)C3)sc2c1 (stereo not drawn),.,.,.,18.4µM*,13µM*,.
CC(C)(C)NC(=O)C(c1cc2ccccc2o1)n1c(=O)c(-c2cc3ccccc3[nH]2)nc2ccccc21 (stereo not drawn),78.9,.,.,?,?,.
COc1ccc(NC(=O)C2CCCN(c3nnc(C)c4c(C)n(-c5ccccc5)nc34)C2)cc1Cl (stereo not drawn),.,.,.,10.3µM*,16.4µM*,.
Cc1cccc(C(=O)c2cn[nH]c2-c2ccc(C)cc2O)c1,-7.3,-1.3%,2.6%,-8.7%,-23.1%,0.9%
c1ccc(NC2=NCCN2CCC2CCCC2)cc1,-9.4,5.6%,-12.7%,?,-17.7%,2.4%
O=S1(=O)NCC23CCC(CC21)O3 (stereo not drawn),.,18.4%,-3.4%,.,.,.
C=CCn1c(=O)/c(=C/c2cc(OC)c(OC)c(OC)c2)s/c1=C(/C#N)c1nc2ccccc2n1C,19.1,0.2%,-38.0%,23.1µM*,18.4µM*,4.11µM*
CCOC(=O)c1ccc(-c2ccc(C3Nc4ccccc4C(=O)N3O)o2)cc1 (stereo not drawn),70.9,?,11.2µM*,?,?,?
Cc1ccc(S(=O)c2snnc2C)cc1 (stereo not drawn),-17.9,-6.0%,4.5%,-4.7%,-10.4%,-5.5%
Nc1nc(-c2cc3ccccc3o2)cs1,-75.3*,-14.8%,-2.2%,6.1%,-16.0%,?
Cc1cc(C)nc(NS(=O)(=O)c2ccc(NC(=O)C3COc4ccccc4O3)cc2)n1 (stereo not drawn),-12.7,-4.4%,1.8%,-4.1%,15.3%,19.5%

# From PubChem
